From PubChem BioAssay (NCI)
Compounds without any hit were thinned out: in the full panel of roughly 83,000, 20% have a hit.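 Plates (96-well) were seeded with cells, treated with compound at one concentration, and incubated for 48 hours before percent growth was determined.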 Unmarked numbers belong to inactive results. Calls of active or inactive are those of the source. Rule for the calls: active = growth percent below 10; inactive = the rest.

How the values were obtained:
Assay in all cases: NCI-60 one-dose screen, 48 h (100 = growth as untreated, 0 = no growth, -100 = all killed)
Settings in all cases: 10 µM unless noted
[1] = test system: DU-145 prostate
[2] = test system: K-562 leukemia
[3] = test system: MALME-3M melanoma
[4] = test system: MDA-MB-231 breast
[5] = test system: RXF 393 renal
[6] = test system: SF-268 CNS
[7] = test system: SF-295 CNS
[8] = test system: SF-539 CNS
[9] = test system: UACC-257 melanoma
[10] = test system: M14 melanoma
[11] = test system: HCT-15 colon
[12] = test system: HT29 colon
[13] = test system: SNB-75 CNS
[14] = test system: SNB-19 CNS
[15] = test system: U251 CNS
[16] = test system: PC-3 prostate
[17] = test system: SK-MEL-5 melanoma
[18] = test system: UACC-62 melanoma
[19] = test system: LOX IMVI melanoma
[20] = test system: SK-MEL-28 melanoma

Structure (SMILES)	growth [1] [%]	growth [2]	growth [3]	growth [4] [%]	growth [5]	growth [6] [%]	growth [7] [%]	growth [8] [%]	growth [9]	growth [10] [%]	growth [11] [%]	growth [12]	growth [13] [%]	growth [14] [%]	growth [15] [%]	growth [16] [%]	growth [17]	growth [18] [%]	growth [19]	growth [20] [%]
O=[N+]([O-])c1ccc(N=Nc2c(O)c(N=Nc3cc([N+](=O)[O-])cc([N+](=O)[O-])c3O)cc(N=Nc3cc(S(=O)(=O)O)cc4cc(S(=O)(=O)O)cc(O)c34)c2O)cc1	108	77.7%	101%	102	112%	101	106	102	105%	92.4	101	99.1%	91.1	105	105	86.7	108%	95.5	90.1%	99
CN(C)C1=NCCN1	108	95.6%	97.2%	105	108%	104	101	104	103%	95.7	108	88.3%	75.8	111	96.9	80	103%	102	99.2%	113
Nc1ccc(C2=NN(C(=O)c3cc(-c4ccc(Cl)cc4)nc4ccccc34)C(c3ccccc3)C2)cc1 (stereo not given)	33.2	15.6%	52.5%	61.2	-3.58% (active)	57.3	13.1	14.9	55.3%	16.9	25.5	12.2%	40.2	34.1	40.1	26.8	25.9%	38.9	42.5%	58.8
CCC1S/C(=N\N=C(/C)c2ccc[nH]2)N(c2ccccc2)C1=O (stereo not given)	122	72.8%	85.5%	100	91.4%	109	120	119	104%	115	96.1	87.4%	105	106	108	94.2	79%	101	110%	110
CC(=O)OC[C@]12CC[C@@H](c3cn(Cc4ccc(Cn5cc([C@@H]6CC[C@]7(COC(C)=O)CC[C@]8(C)[C@H](CC[C@@H]9[C@@]%10(C)CC[C@H](OC(C)=O)C(C)(C)[C@@H]%10CC[C@]98C)[C@@H]67)nn5)cc4)nn3)[C@@H]1[C@H]1CC[C@@H]3[C@@]4(C)CC[C@H](OC(C)=O)C(C)(C)[C@@H]4CC[C@@]3(C)[C@]1(C)CC2	103	94.7%	98.8%	96.9	105%	88.8	98.8	98.7	93.3%	103	102	97.2%	105	96.7	103	104	105%	95.8	97.3%	99.8
C#C[C@@]1(O)[C@@H](CO)O[C@@H](n2cc(Cl)c3c(N)ccnc32)[C@@H]1O	56.1	42.8%	82.3%	57.4	106%	87.4	81.9	89.3	89.2%	85.3	50.8	38.7%	140	89.9	16	36.7	70.8%	105	42%	100
Cc1nccc2c3ccc(OCc4cn(-c5ccc(Cl)cc5)nn4)cc3n(CC(C)C)c12	54.1	8.22% (active)	0.392% (active)	27.8	0.754% (active)	57.3	15.4	22.2	4.16% (active)	23.2	18.7	1.3% (active)	55.8	38.9	26.9	17.4	-78.3% (active)	24.2	3.05% (active)	25.2
